Source: PubChem BioAssay (NCATS)
Results filed as inconclusive are left out. Activity calls are given as the source filed them. Calls come from the whole dose curve; as a rule, active = well fitted inhibition curve with a large enough effect; inconclusive = small, poorly fitted or top-dose-only effect; inactive = flat fitted curve, though single readings scatter. Bridge positions count the residues as written; N and C are the ends. Square brackets hold non-standard residues; d marks the D form. Peptide text beside a SMILES is read from it. hArg = N=C(N)NCCCC[C@H](N)C(=O)O; Mpa = O=C(O)CCS

These molecules were tested on CRL-7250 (assay: qHTS assay to identify novel small-molecules to repurpose for Merkel cell carcinoma treatment (AID 1296009; note: nearly all actives have a fitted effect of over 60% in size)). Conditions: MCC and control cell lines, CellTiter-Glo viability, 72 h; at 44.8 µM (top of the series) unless noted.
Method in brief: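 Cells exposed to NPC (8-point) and MIPE (11-point) compound dilutions for 72 hr at 37 degree celsius; viability read by CellTiter-Glo luminescence, normalized to no-cell and DMSO in-plate controls.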

For c1ccc2c(c1)CCc1ccccc1N2, which outcome is on record?
The outcome was “inactive”.

CCCOC(=O)c1ccc(N)cc1 was tested. Which outcome did it give?
The outcome was “inactive”.

For C[C@]12CC[C@@H]3c4ccc(O)cc4CC[C@H]3[C@@H]1CCC2=O, which outcome is on record?
The outcome was “inactive”.

For Cc1cc(CC(=O)O)n(C)c1C(=O)c1ccc(Cl)cc1, which outcome is on record?
Its outcome is “inactive”.

With CC1=C(C(=O)O)N2C(=O)[C@@H](NC(=O)[C@H](N)C3=CCC=CC3)[C@H]2SC1 as the molecule, how does the outcome read?
The outcome was “inactive”.

Which outcome does the source give for COc1cc(NS(=O)(=O)c2ccc(N)cc2)ncn1 here?
The outcome was “inactive”.

With CCCc1cc(C(N)=S)ccn1 as the molecule, how does the outcome read?
Its outcome is “inactive”.

For O=C(NCC1CN(c2ccc(N3CCOCC3=O)cc2)C(=O)O1)c1ccc(Cl)s1 (configuration not stated), which outcome is on record?
The outcome was “inactive”.

How did the outcome turn out when C[C@H]1C[C@H]2[C@@H]3CCC4=CC(=O)C=C[C@]4(C)[C@@]3(Cl)[C@@H](O)C[C@]2(C)[C@@]1(O)C(=O)CO was run?
The outcome was “inactive”.

With Cc1c(C(=O)NN2CCCCC2)nn(-c2ccc(Cl)cc2Cl)c1-c1ccc(Cl)cc1 as the molecule, how does the outcome read?
The outcome was “inactive”.

Which outcome does the source give for CCN(CCCc1ccccc1)CCCc1ccccc1 here?
The outcome was “inactive”.

With CCN(CCCCOC(=O)c1ccc(OC)c(OC)c1)C(C)Cc1ccc(OC)cc1 (configuration not stated) as the molecule, how does the outcome read?
Its outcome is “inactive”.

Which outcome does the source give for Cc1ccc(Nc2c(F)cccc2Cl)c(CC(=O)O)c1 here?
Its outcome is “inactive”.

For CN(Cc1cc(Br)cc(Br)c1N)C1CCCCC1, which outcome is on record?
The outcome was “inactive”.

N[C@@H](CSSC[C@H](N)C(=O)O)C(=O)O was tested. Which outcome did it give?
Its outcome is “inactive [at 0.588 µM]”.

With COc1cccc(N(C)C(=S)Oc2ccc3c(c2)CCCC3)n1 as the molecule, how does the outcome read?
The outcome was “inactive”.

Which outcome does the source give for O=C1CC2(CCCC2)CC(=O)N1CCCCN1CCN(c2ncccn2)CC1 here?
Its outcome is “inactive”.

How did the outcome turn out when Fc1ccc(C(c2ccc(F)cc2)N2CCNCC2)cc1 was run?
Its outcome is “inactive”.

With O=c1[nH]c2cc(C(F)(F)F)c(N3CCOCC3)cc2n(CP(=O)(O)O)c1=O as the molecule, how does the outcome read?
The outcome was “inactive”.

With CN(C)[C@@H](CCOc1cccc2ccccc12)c1ccccc1 as the molecule, how does the outcome read?
The outcome was “inactive”.

With CCC(=O)O[C@]1(C(=O)COC)[C@@H](C)C[C@H]2[C@@H]3CCC4=CC(=O)C=C[C@]4(C)C3(F)[C@@H](O)C[C@@]21C (some centres not stated) as the molecule, how does the outcome read?
Its outcome is “inactive”.

How did the outcome turn out when NC(=O)[C@@H]1CSSCCC(=O)N[C@@H](CCCCN=C(N)N)C(=O)NCC(=O)N[C@@H](CC(=O)O)C(=O)N[C@@H](Cc2c[nH]c3ccccc23)C(=O)N2CCC[C@H]2C(=O)N1 ([Mpa][hArg]GDWPC-NH2; disulfide 1-7) was run?
Its outcome is “inactive”.
